Measurements: article PMC5540273 (PLoS ONE, 2017)

Experiments:
Settings in all cases: concentration: 1 μM, replicates: in singlicate; n = 1
EPHA3 = tested on: EPHA3
EPHA4 = tested on: EPHA4
EPHA5 = tested on: EPHA5
EPHA6 = tested on: EPHA6
EPHA7 = tested on: EPHA7
EPHA8 = tested on: EPHA8
EPHB1 = tested on: EPHB1
EPHB2 = tested on: EPHB2
EPHB3 = tested on: EPHB3
EPHB4 = tested on: EPHB4
EPHB6 = tested on: EPHB6
ERBB2 = tested on: ERBB2
ERBB3 = tested on: ERBB3
ERBB4 = tested on: ERBB4
ERK1 = tested on: T1, ERK1
T1 construct: gene MAPK3

ERK2 = tested on: T2, ERK2
T2 construct: gene MAPK1

ERK3 = tested on: T3, ERK3
T3 construct: gene MAPK6

ERK4 = tested on: T4, ERK4
T4 construct: gene MAPK4

ERK5 = tested on: T5, ERK5
T5 construct: gene MAPK7

ERK8 = tested on: T6, ERK8
T6 construct: gene MAPK15
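Further: KINOMEscan kinase panel screen.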

Structure (SMILES)	%Inh (EPHA3)	%Inh (EPHA4)	%Inh (EPHA5)	%Inh (EPHA6)	%Inh (EPHA7)	%Inh (EPHA8)	%Inh (EPHB1)	%Inh (EPHB2)	%Inh (EPHB3)	%Inh (EPHB4)	%Inh (EPHB6)	%Inh (ERBB2)	%Inh (ERBB3)	%Inh (ERBB4)	%Inh (ERK1)	%Inh (ERK2)	%Inh (ERK3)	%Inh (ERK4)	%Inh (ERK5)	%Inh (ERK8)
COc1cc2c(cc1OC[C@@H](O)CO)ncc1c3ccc(C#N)cc3[nH]c21	0%	8%	11%	10%	0%	0%	0%	0%	14%	4%	44%	22%	2%	0%	0%	15%	0%	7%	0%	33%
CC(=O)Nc1ccc(COc2ccc(Nc3ccnc4cc(-c5ccccn5)ccc34)cc2)cc1.Cl [GW440148]	17%	3%	0%	8%	0%	17%	0%	0%	8%	10%	53%	12%	0%	73%	0%	0%	6%	47%	14%	0%
CCn1cnc2c(N)ncnc21 [GW345098]	0%	7%	16%	17%	3%	1%	7%	0%	17%	14%	25%	0%	10%	0%	2%	19%	0%	0%	2%	5%
Cc1ccc(C(=O)NCC(N)=O)cc1-n1c(C)cc(OCc2ccc(F)cc2F)c(Br)c1=O	0%	12%	0%	27%	18%	15%	20%	19%	25%	27%	6%	36%	0%	0%	6%	0%	0%	0%	13%	13%
O=C(c1ccc(-c2cc(-c3c[nH]nc3-c3ccccn3)ccn2)cc1)N1CCOCC1 [GW812171]	17%	33%	1%	6%	0%	0%	13%	0%	16%	0%	0%	11%	0%	0%	0%	0%	0%	16%	0%	5%
CN(C(=O)c1ccc(-c2cc(-c3c[nH]nc3-c3ccccn3)ccn2)cc1)C1CCOCC1 [GW810083]	27%	0%	4%	0%	0%	0%	0%	0%	0%	0%	0%	38%	16%	0%	0%	4%	11%	7%	0%	1%
Cn1cc(-c2ccc3c(c2)CCN3C(=O)Cc2ccccc2Cl)c2c(N)ncnc21 [GSK2608885]	34%	62%	0%	58%	92%	93.5%	43%	64%	0%	15%	98.3%	97.2%	86%	98.9%	0%	0%	0%	23%	47%	0%
Fc1ccc(-c2nn3c(OCC(F)(F)F)cccc3c2-c2ccncc2)cc1 [GW514784]	24%	3%	0%	11%	0%	13%	16%	0%	6%	1%	0%	59%	29%	37%	0%	0%	6%	9%	0%	0%
O=C(NCCNc1ccnc(Nc2ccc(F)cc2)n1)Nc1ccccc1F [GSK1379880]	0%	6%	0%	0%	2%	21%	38%	0%	0%	0%	17%	9%	0%	38%	0%	0%	0%	8%	0%	0%
Fc1ccc(-c2ncn(CCCN3CCOCC3)c2-c2cccnc2)cc1 [SB-211743]	1%	0%	11%	0%	0%	3%	20%	0%	0%	0%	0%	0%	0%	0%	0%	8%	0%	0%	0%	29%
Nc1nc(-c2ccc3c(N)n[nH]c3c2)cc(N2CCCC2)n1 [GSK2227430]	3%	5%	0%	6%	0%	6%	0%	0%	13%	10%	19%	0%	0%	8%	0%	0%	0%	24%	0%	0%
